Inconclusive results are not listed. Activity calls are given as the source filed them. The call rests on the fitted dose curve; in most records, active means well fitted curve in the direction sought with a large enough effect; inconclusive means small, poorly fitted or top-dose-only effect, or another doubt; inactive means no such curve, though single readings can be large; an effect the other way counts as inactive or inconclusive.
Tests used:
[1] = target: Aldehyde dehydrogenase, mitochondrial (Homo sapiens) (UniProt P05091); assay: qHTS for Inhibitors of the Aldehyde Dehydrogenase Family (ALDH2) Primary screen (AID 2061308);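 further: plate controls were vehicle for no effect and reference inhibitor for full effect; nearly all actives have a fitted effect of over 55% in size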
[2] = target: Retinaldehyde dehydrogenase 3 (Homo sapiens) (UniProt P47895); assay: qHTS for Inhibitors of the Aldehyde Dehydrogenase Family (ALDH1A3) Primary screen (AID 2061315);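 further: plate controls were DMSO vehicle for no effect and reference inhibitor for full effect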
[3] = target: Aldehyde dehydrogenase 1A1 (Homo sapiens) (UniProt P00352); assay: qHTS for Inhibitors of the Aldehyde Dehydrogenase Family (ALDH1A1) Confirmatory screens (AID 2061316); further: potency means the concentration at half of the fitted maximal effect; nearly all actives have a fitted effect of over 65% in size
[4] = BET inhibitor-based combinations targeting novel dependencies in MECOM-rearranged (r) AML: SET-2 cell line (AID 2202231); details: SET-2 AML cells viability, CellTiter-Glo luminescence, 48 h; viability: hits give low values, concentration not given here; further: nearly all actives have a fitted effect of over 35% in size; further: potency means the concentration at half of the fitted maximal effect;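 on viability: plate controls were DMSO treated cells for no effect and wells without cells for full effect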
Method in brief: (§1)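 Viability of cells (500 per well) is scored by luminescent CellTiter-Glo at 48 hr post-dosing. Eleven-point titrations are normalized to DMSO and empty controls and reduced to AUC values.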

[5] = BET inhibitor-based combinations targeting novel dependencies in MECOM-rearranged (r) AML: OCI-AML3 cell line (AID 2202232); details: Potency: OCI-AML3 viability; further: nearly all actives have a fitted effect of over 35% in size; further: potency means the concentration at half of the fitted maximal effect
Method in brief: as §1

[6] = BET inhibitor-based combinations targeting novel dependencies in MECOM-rearranged (r) AML: HNT-34 cell line (AID 2202234); further: nearly all actives have a fitted effect of over 35% in size; further: potency means the concentration at half of the fitted maximal effect
Method in brief: (§2)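 Using pin-tool transfer, drugs were added in 11 doses to cells (500/well), incubated 48 hr, and assessed with CellTiter-Glo. Z-AUC is a mean-centring transformation applied separately to each screened line.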

[7] = BET inhibitor-based combinations targeting novel dependencies in MECOM-rearranged (r) AML: UCSD-AML1 cell line (AID 2202235); further: nearly all actives have a fitted effect of over 40% in size; further: potency means the concentration at half of the fitted maximal effect
Method in brief: as §2

[8] = BET inhibitor-based combinations targeting novel dependencies in MECOM-rearranged (r) AML: AML-191 cell line (AID 2202236; further: nearly all actives have a fitted effect of over 35% in size; further: potency means the concentration at half of the fitted maximal effect)
Method in brief: as §1

[9] = BET inhibitor-based combinations targeting novel dependencies in MECOM-rearranged (r) AML: MV-4-11 cell line (AID 2202233); further: nearly all actives have a fitted effect of over 45% in size; further: potency means the concentration at half of the fitted maximal effect
Method in brief: as §2

[10] = BET inhibitor-based combinations targeting novel dependencies in MECOM-rearranged (r) AML: AML-194 cell line (AID 2202237; further: nearly all actives have a fitted effect of over 40% in size; further: potency means the concentration at half of the fitted maximal effect)
Method in brief: as §1

Cc1ccc(CNc2ccccc2C(=O)Nc2nc(-c3ccccc3)cs2)cc1
inactive: Potency [1] | Potency [2]
active: Potency [3] 22.5 µM

Cn1cc(-c2cnc3ccc4ccc(CS(=O)(=O)NCc5ccccn5)cc4c(=O)c3c2)cn1
active: Potency [4] 16.6 µM | Potency [6] 23.5 µM | Potency [8] 23.5 µM
inactive: Potency [1] | Potency [2] | Potency [5] | Potency [7]

CCn1c(N)c(C(=O)NC)c(=O)c2ccc(C#CC(C)(O)COC)nc21 (stereo not drawn)
inactive: Potency [1] | Potency [2] | viability [4] 91.1% | Potency [7] | Potency [10]
active: Potency [9] 5.25 µM | Potency [8] 23.5 µM

C[C@H]1[C@@H](OC(=O)CCC(=O)O)O[C@@H]2O[C@@]3(C)CC[C@@H]4[C@H](C)CC[C@@H]1[C@@]24OO3
active: Potency [4] 3.72 µM | Potency [5] 4.17 µM | Potency [6] 2.95 µM | Potency [7] 8.33 µM | Potency [8] 5.25 µM | Potency [10] 9.34 µM
inactive: Potency [1] | Potency [2]

O=C(NCc1ccccc1)c1csc(Nc2ccncn2)n1
active: Potency [5] 10.5 µM | Potency [9] 9.34 µM | Potency [6] 10.5 µM | Potency [7] 18.6 µM | Potency [8] 18.6 µM | Potency [10] 18.6 µM
inactive: Potency [1] | Potency [2]

NC[C@@](O)(c1ccc(Cl)cc1)c1ccc(-c2cn[nH]c2)cc1
inactive: Potency [1] | Potency [2]
active: Potency [5] 5.25 µM | Potency [9] 4.68 µM | Potency [6] 4.17 µM | Potency [7] 9.34 µM | Potency [8] 7.42 µM | Potency [10] 6.61 µM

O=C(CO)N1CCC(c2[nH]nc(-c3ccc(Cl)cc3)c2-c2ccncn2)CC1
inactive: Potency [1] | Potency [2] | viability [4] 101% | Potency [9] | Potency [6] | Potency [7] | Potency [8] | Potency [10]

O=C(C1CC1)N1CC[C@@H](Cn2c(-c3ccc(-c4ccc5occc5c4)cc3)nc3cnccc32)C1
active: Potency [5] 10.5 µM | Potency [9] 20.9 µM | Potency [6] 26.3 µM
inactive: Potency [1] | Potency [2]

Nc1ccc(C(=O)c2cc3c(ccc4ccccc43)[nH]2)cc1
active: Potency [4] 30.3 µM | Potency [9] 3.82 µM | Potency [7] 2.7 µM | Potency [8] 1.52 µM | Potency [10] 2.41 µM
inactive: Potency [1] | Potency [2]

CN1CC[C@@H](c2c(O)cc(O)c3c(=O)cc(-c4ccc(C(F)(F)F)cc4Cl)oc23)[C@@H]1CO
inactive: Potency [1] | Potency [2]
active: Potency [9] 20.9 µM

O=C1NC(=O)/C(=C/c2cccc(C(F)(F)F)c2)S1
inactive: Potency [1] | Potency [2] | Potency [5] | Potency [8] | Potency [10]

COc1ncc(Nc2ncc([C@H](C)N3CCN(S(C)(=O)=O)CC3)cc2-c2nc(C)nc(N)n2)cc1F
active: Potency [5] 0.0468 µM | Potency [9] 0.0417 µM | Potency [7] 0.296 µM
inactive: Potency [1] | Potency [2]

COc1cccc(Nc2ncnn3ccc(CN4CC[C@@H](N)[C@H](O)C4)c23)c1
inactive: Potency [1] | Potency [2]
active: Potency [5] 14.8 µM | Potency [9] 0.296 µM | Potency [6] 1.32 µM | Potency [7] 4.17 µM | Potency [8] 4.68 µM

Cc1ccc(NC(=O)c2ccc(CN3CC[C@H](N(C)C)C3)c(C(F)(F)F)c2)cc1Nc1nccc(-c2cncnc2)n1
active: Potency [5] 2.04 µM | Potency [9] 8.11 µM | Potency [6] 0.0407 µM | Potency [10] 14.4 µM
inactive: Potency [1] | Potency [2]

C[C@@H](Nc1ncnc2[nH]c(-c3ccc(O)cc3)cc12)c1ccccc1
active: Potency [4] 5.25 µM | Potency [9] 14.8 µM | Potency [6] 14.8 µM | Potency [8] 14.8 µM
inactive: Potency [1] | Potency [2]

CCN1CCN(Cc2ccc(NC(=O)Nc3ccc(Oc4cc(NC)ncn4)cc3)cc2C(F)(F)F)CC1
active: Potency [9] 0.0023 µM
inactive: Potency [1] | Potency [2]

Cc1ccc(C(=O)Nc2ccc(CN3CCN(C)CC3)c(C(F)(F)F)c2)cc1C#Cc1cnc2[nH]ncc2c1
inactive: Potency [1] | Potency [2]
active: Potency [4] 4.17 µM | Potency [5] 0.934 µM | Potency [7] 0.105 µM | Potency [8] 0.0934 µM | Potency [10] 0.148 µM

CN(C)Cc1ccc(-c2nc3cccc4c3n2CCNC4=O)cc1
active: Potency [6] 18.6 µM | Potency [10] 23.5 µM
inactive: Potency [1] | Potency [2] | Potency [5]

CN1CCN(c2cccc(Nc3nc4c(-c5ccc(S(C)(=O)=O)cc5)cccn4n3)c2)CC1
active: Potency [4] 4.17 µM | Potency [9] 0.662 µM | Potency [6] 2.35 µM | Potency [8] 5.9 µM | Potency [10] 13.2 µM
inactive: Potency [1] | Potency [2]

C[C@@H]1COC(Nc2ccc3ncnc(Nc4ccc(OCc5nccs5)c(Cl)c4)c3c2)=N1
inactive: Potency [1] | Potency [2]
active: Potency [9] 18.6 µM | Potency [6] 20.9 µM

COc1ccc(OC)c(-c2nnc3ccc(-c4ccc(OC)c(O[C@@H]5CCOC5)c4)nn23)c1
active: Potency [4] 8.33 µM | Potency [9] 5.25 µM | Potency [8] 2.35 µM | Potency [10] 2.35 µM
inactive: Potency [1] | Potency [2]

C[C@@H]1CCNC(=O)c2cc3ccc(C(=O)Nc4nc5ccccc5n4CCCN(C)C)cc3n21
inactive: Potency [1] | Potency [2]
active: Potency [5] 6.61 µM | Potency [9] 0.59 µM | Potency [6] 16.6 µM

COc1ccc(Cl)c(Nc2nc3ccccc3nc2NS(=O)(=O)c2cccc(NC(=O)C(C)(C)N)c2)c1
active: Potency [9] 7.42 µM | Potency [6] 23.5 µM | Potency [8] 16.6 µM | Potency [10] 20.9 µM
inactive: Potency [1] | Potency [2] | viability [4] 103%

Cc1[nH]c(/C=C2\C(=O)Nc3ccc(F)cc32)c(C)c1C(=O)NC[C@H](O)CN1CCOCC1
inactive: Potency [1] | Potency [2]
active: Potency [5] 5.25 µM | Potency [9] 0.0742 µM | Potency [6] 3.72 µM | Potency [7] 10.5 µM | Potency [8] 4.17 µM | Potency [10] 10.5 µM

COc1cc2c(cc1OC(C)C)[C@H](c1ccc(Cl)cc1)N(c1ccc(N(C)CC3CCC(N4CCN(C)C(=O)C4)CC3)cc1)C(=O)C2 (stereo partly drawn)
inactive: Potency [1] | Potency [2]
active: Potency [5] 11.8 µM | Potency [9] 2.35 µM | Potency [6] 3.72 µM | Potency [7] 4.68 µM | Potency [8] 5.9 µM | Potency [10] 10.5 µM

COc1cc2nc(-c3ccc(N4CCN(C)CC4)cc3)nc(NCCN3CCOCC3)c2cc1OC
active: Potency [4] 5.9 µM | Potency [9] 2.35 µM | Potency [6] 10.5 µM | Potency [7] 4.68 µM | Potency [8] 9.34 µM | Potency [10] 13.2 µM
inactive: Potency [1] | Potency [2]

O=C(Nc1cccnc1)c1cc(-c2ccnc(F)c2)ccc1OCc1ccccc1
active: Potency [9] 3.72 µM
inactive: Potency [1] | Potency [2] | viability [4] 121% | Potency [7] | Potency [8] | Potency [10]

Clc1cccc(-c2ccc(-c3nnc(CCCc4ccc5cccnc5n4)o3)cc2)c1
inactive: Potency [1] | Potency [2] | Potency [5] | Potency [9] | Potency [6] | Potency [7] | Potency [10]

C[C@@H]1CCN(C(=O)CC#N)C[C@@H]1N(C)c1ncnc2[nH]ccc12
inactive: Potency [1] | Potency [2]
active: Potency [4] 1.48 µM | Potency [7] 0.059 µM

CCn1c(=O)c(-c2ccc(-c3cncs3)cc2Cl)cc2cnc(Nc3ccc(N4CCN(C)CC4)cc3)nc21
active: Potency [9] 1.86 µM
inactive: Potency [1] | Potency [2] | viability [4] 104%

C[C@@H]1CC(=O)Nc2cccc(-c3cnn(C(C)(C)C)c3)c2N1
inactive: Potency [1] | Potency [2]
active: Potency [5] 18.6 µM | Potency [9] 16.6 µM | Potency [7] 14.8 µM | Potency [8] 16.6 µM

C#Cc1cccc(Nc2ncnc3cc(OCCOC)c(OCCOC)cc23)c1
active: Potency [9] 5.9 µM | Potency [6] 5.25 µM
inactive: Potency [1] | Potency [2]

C=CC(=O)N1CCC[C@@H](n2nc(-c3ccc(Oc4ccccc4)cc3)c3c(N)ncnc32)C1
inactive: Potency [1] | Potency [2] | Potency [5]
active: Potency [9] 2.95 µM | Potency [6] 5.9 µM

C[C@H]1[C@H](O)O[C@@H]2O[C@@]3(C)CC[C@H]4[C@H](C)CC[C@@H]1[C@@]24OO3
active: Potency [5] 1.18 µM | Potency [9] 0.662 µM | Potency [6] 1.18 µM | Potency [7] 3.32 µM | Potency [8] 2.95 µM
inactive: Potency [1] | Potency [2]

CC(=O)O[C@H]1C(=O)[C@@]2(C)C([C@H](OC(=O)c3ccccc3)[C@]3(O)C[C@H](OC(=O)[C@H](O)[C@@H](NC(=O)c4ccccc4)c4ccccc4)C(C)=C1C3(C)C)[C@]1(OC(C)=O)CO[C@@H]1C[C@@H]2O (stereo partly drawn)
inactive: Potency [1] | Potency [2]
active: Potency [4] 0.148 µM | Potency [5] 0.0059 µM | Potency [6] 0.0042 µM | Potency [8] 0.0209 µM

COc1ccccc1-c1cccc(-c2c(O)c3cc(C#N)c(Cl)cc3[nH]c2=O)c1
inactive: Potency [1] | Potency [2] | viability [4] 99.8% | Potency [9] | Potency [6] | Potency [8] | Potency [10]

O=C(O)C1=CO[C@@H](O[C@@H]2O[C@H](CO)[C@@H](O)[C@H](O)[C@H]2O)[C@@H]2C(CO)=CC[C@H]12
inactive: Potency [1] | Potency [2] | viability [4] 118% | Potency [6] | Potency [7] | Potency [8] | Potency [10]

CNCc1ccc(-c2cc(-c3nc(-c4ccc(S(=O)(=O)C(C)C)cc4)cnc3N)on2)cc1
active: Potency [7] 0.742 µM
inactive: Potency [1] | Potency [2] | Potency [5]

Cc1nnc(C[C@@H]2C=C(c3ccc(Cl)cc3)c3ccccc3-n3c(C)nnc32)o1
inactive: Potency [1] | Potency [2]
active: Potency [4] 0.662 µM | Potency [5] 0.332 µM | Potency [7] 2.09 µM | Potency [8] 3.32 µM | Potency [10] 5.25 µM

Cn1c(NC[C@@H](N)Cc2ccccc2)nc(-c2ccncc2)c(-c2ccc3ccccc3c2)c1=O
inactive: Potency [1] | Potency [2]
active: Potency [5] 20.9 µM | Potency [9] 20.9 µM | Potency [6] 26.3 µM | Potency [10] 26.3 µM

O=C(O)c1ccc(CN2CCC(CN[C@@H]3C[C@H]3c3ccccc3)CC2)cc1
inactive: Potency [1] | Potency [2] | Potency [6] | Potency [8] | Potency [10]
active: Potency [4] 0.186 µM | Potency [7] 0.209 µM

C[C@H](CN(C)C)Oc1nc(Nc2cc3cccc(Cl)c3cn2)cnc1C#N
active: Potency [5] 4.68 µM | Potency [9] 1.86 µM
inactive: Potency [1] | Potency [2]

From PubChem BioAssay (NCATS)
